Experiment in all cases: peptide microarray binding signal (635 nm), min-max normalized on array (fraction of array maximum); higher = stronger binding
What all share (details): peptide region: H3 11-23

The target of experiment [1] is T1, HaloTag-ATRX ADD domain (163-292).
T1 chain: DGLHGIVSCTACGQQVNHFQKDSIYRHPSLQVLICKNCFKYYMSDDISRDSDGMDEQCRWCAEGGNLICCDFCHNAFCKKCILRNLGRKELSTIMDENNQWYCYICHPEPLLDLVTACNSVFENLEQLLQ
The gist of the method:
(§1)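 Binding signal is the mean intensity of triplicate spots, min-max scaled within each library. Histone 13-mer peptide–cellulose conjugates were spotted in triplicate on nitrocellulose with a Cy3 tracer and blocked overnight at 4°C. Probing lasted 1 h at 4°C, either with biotin-labelled HaloTag reader fusions (10 nM to 1 μM) and streptavidin-Alexa Fluor 647 or with rabbit histone antibodies (1:10,000 to 1:2,000) and anti-rabbit Alexa 647. An Axon GenePix 4000B read signal at 635 nm and misprints at 532 nm.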

In experiment [2] the target is HaloTag-ING2 PHD (mouse Ing2 200-280). The procedure, abridged: as §1
For experiment [3], the target named is anti-H3K4me3 antibody ab8580. The procedure, abridged:
as §1

Experiment [4] concerns the target anti-H3K9me3 antibody ab8898. The gist of the method: as §1
[5] abbreviates: peptide modifications: H3K14me2 H3K18ac, binder concentration: 1:2,000 dilution.
Where [6] appears, read: peptide modifications: H3K14me2 H3K18ac, binder concentration: 1:10,000 dilution.
Where [7] appears, read: peptide modifications: H3K14me2 H3K18me1, binder concentration: 1:2,000 dilution.
Where [8] appears, read: peptide modifications: H3K14me2 H3K18me1, binder concentration: 1:10,000 dilution.
Where [9] appears, read: peptide modifications: H3K14me1 H3R17me2s, binder concentration: 1:2,000 dilution.
[10] abbreviates: peptide modifications: H3K14me1 H3R17me2s, binder concentration: 1:10,000 dilution.
The mark [11] stands for this setting: peptide modifications: H3K14me1 H3K18ac, binder concentration: 1:2,000 dilution.
[12] abbreviates: peptide modifications: H3K14me1 H3K18ac, binder concentration: 1:10,000 dilution.
Where [13] appears, read: peptide modifications: H3K14ac H3R17me2a, binder concentration: 1:2,000 dilution.
The mark [14] stands for this setting: peptide modifications: H3K14ac H3R17me2a, binder concentration: 1:10,000 dilution.

± gives the standard deviation.

TGGKAPRKQLATK [H3 11-23 T G G Kme2 A P R Kac Q L A T K]: the “peptide microarray binding signal” value in experiment [1] (peptide modifications: H3K14me2 H3K18ac, binder concentration: 50 nM) came to 0.00868 ± 0.00034; in experiment [1] (peptide modifications: H3K14me2 H3K18ac, binder concentration: 500 nM), 0.0165 ± 0.0015; in experiment [2] (peptide modifications: H3K14me2 H3K18ac, binder concentration: 10 nM), 0.0173 ± 0.003; in experiment [2] (peptide modifications: H3K14me2 H3K18ac, binder concentration: 100 nM), 0.0242 ± 0.0017; in experiment [3] (setting [5]), 0.0129 ± 0.0016; in experiment [3] (setting [6]), 0.0111 ± 0.00098. Further, the “peptide microarray binding signal” value in experiment [4] (setting [5]) turned out to be 0.00806 ± 0.00086; in experiment [4] (setting [6]), 0.00496 ± 0.00013.

For the molecule TGGKAPRKQLATK [H3 11-23 T G G Kme2 A P R Kme Q L A T K], the “peptide microarray binding signal” value in experiment [1] (peptide modifications: H3K14me2 H3K18me1, binder concentration: 50 nM) was found to be 0.00752 ± 0.0013; in experiment [1] (peptide modifications: H3K14me2 H3K18me1, binder concentration: 500 nM) it was 0.0129 ± 0.00084; in experiment [2] (peptide modifications: H3K14me2 H3K18me1, binder concentration: 10 nM) it was 0.013 ± 0.0021; in experiment [2] (peptide modifications: H3K14me2 H3K18me1, binder concentration: 100 nM), 0.0405 ± 0.012; in experiment [3] (setting [7]), 0.0136 ± 0.0009; in experiment [3] (setting [8]), 0.00964 ± 0.0012. Further, the “peptide microarray binding signal” value in experiment [4] (setting [7]) stood at 0.00565 ± 0.00074; in experiment [4] (setting [8]), 0.0045 ± 0.00053.

With TGGKAPRKQLATK [H3 11-23 T G G Kme A P Rme2s K Q L A T K], the “peptide microarray binding signal” value came out at 0.00793 ± 0.00067 in experiment [1] (peptide modifications: H3K14me1 H3R17me2s, binder concentration: 50 nM); 0.0311 ± 0.0068 in experiment [1] (peptide modifications: H3K14me1 H3R17me2s, binder concentration: 500 nM); 0.0249 ± 0.0026 in experiment [2] (peptide modifications: H3K14me1 H3R17me2s, binder concentration: 10 nM); 0.0474 ± 0.0059 in experiment [2] (peptide modifications: H3K14me1 H3R17me2s, binder concentration: 100 nM); 0.00508 ± 0.0026 in experiment [3] (setting [9]); 0.0135 ± 0.0052 in experiment [3] (setting [10]). Moreover, the entries for the “peptide microarray binding signal” value in experiment [4] (setting [9]) and in experiment [4] (setting [10]) were 0.0103 ± 0.0018 and 0.00709 ± 0.00074, respectively.

On to TGGKAPRKQLATK [H3 11-23 T G G Kme A P R Kac Q L A T K], for which the “peptide microarray binding signal” value stood at 0.00715 ± 0.00026 in experiment [1] (peptide modifications: H3K14me1 H3K18ac, binder concentration: 50 nM); 0.014 ± 0.00051 in experiment [1] (peptide modifications: H3K14me1 H3K18ac, binder concentration: 500 nM); 0.014 ± 0.0016 in experiment [2] (peptide modifications: H3K14me1 H3K18ac, binder concentration: 10 nM); 0.0363 ± 0.0088 in experiment [2] (peptide modifications: H3K14me1 H3K18ac, binder concentration: 100 nM); 0.007 ± 0.001 in experiment [3] (setting [11]); 0.00331 ± 0.0003 in experiment [3] (setting [12]). The entries for the “peptide microarray binding signal” value in experiment [4] (setting [11]) and in experiment [4] (setting [12]) were 0.00159 ± 1.9e-05 and 0.00127 ± 3.4e-05, respectively.

Turning to TGGKAPRKQLATK [H3 11-23 T G G Kac A P Rme2a K Q L A T K], the “peptide microarray binding signal” value in experiment [1] (peptide modifications: H3K14ac H3R17me2a, binder concentration: 50 nM) turned out to be 0.00981 ± 0.001; in experiment [1] (peptide modifications: H3K14ac H3R17me2a, binder concentration: 500 nM), 0.0127 ± 0.00086; in experiment [2] (peptide modifications: H3K14ac H3R17me2a, binder concentration: 10 nM) it was 0.0112 ± 0.00063; in experiment [2] (peptide modifications: H3K14ac H3R17me2a, binder concentration: 100 nM), 0.0221 ± 0.00099; in experiment [3] (setting [13]), 0.00436 ± 0.00064; in experiment [3] (setting [14]) it was 0.00445 ± 0.00022. Moreover, the “peptide microarray binding signal” value in experiment [4] (setting [13]) came to 0.00344 ± 0.00027; in experiment [4] (setting [14]), 0.002479 ± 2.2e-05.

Source of the values: the supplement of paper PMC4022240.
